Measurements from PubChem BioAssay (NCI).
The panel holds about 83,000 compounds, 20% with a hit somewhere; the sample as a whole holds those more often.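 Each cell line was grown in a 96-well plate and treated with one concentration of compound for 48 hours. Values below 10 were considered active.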 Unmarked numbers belong to inactive results. The source made the active and inactive calls.

tested on: SF-295 CNS; assay: NCI-60 one-dose screen, 48 h (100 = growth as untreated, 0 = no growth, -100 = all killed); settings: 10 µM unless noted

| Compound | growth |
| --- | --- |
| COC(=O)[C@@H](Cc1c[nH]c2ccccc12)NC(=O)/C=C/c1ccccc1 | -1.2% (active) |
| NNc1ccc(S(N)(=O)=O)cc1 | 105% |
| COc1ccc(-c2ccc(-c3ccc(C(=N)N)s3)s2)cc1 | -77.6% (active) |
| O=P(O)(O)C(O)(Cc1cccnc1)P(=O)(O)O | 111% |
| O=C1OC(/C=C/c2ccccc2)=NC/1=C/c1ccccc1[N+](=O)[O-] | 97.4% |
| N/C(=N\O)c1ncc(-c2ccc(C(F)(F)F)cc2)c(NC2CCCCCC2)n1 | -94.7% [100 µM] (active) |
| Cc1cc(Nc2c3ccccc3nc3ccccc23)ccc1NS(C)(=O)=O | 34.4% |
| COC(=O)[C@H](Cc1cn(C)cn1)NC(=O)[C@H](CC(C)C)NC(=O)Nc1cc(C(F)(F)F)cc(C(F)(F)F)c1 | -96.5% [100 µM] (active) |
| N=C(N)c1ccc(-c2ccc(-c3cccs3)s2)cc1F | -71.2% (active) |
| O=C(Nc1cccc(Cl)c1)Nc1ccccc1Cl | 80.7% |
| CCCCCCCCCCCCCC | 99.2% |
| Cc1nn(-c2ccccc2)c2nc3c(nc12)C1=NCCN1C(c1ccc(Cl)cc1)N3 (stereo unspecified) | 94.6% |
| COc1cc(OC)c(C(=O)/C=C/c2cccc(OC(C)=O)c2)cc1CC=C(C)C | 97.7% |
| C[N+](C)(C)CCCCCCCCCC[N+](C)(C)C | 113% |
| Cc1cc2nc(CN)[nH]c2cc1C | 98.1% |
| CC(=O)C1CCC2C3CC(C)=C4CC(O)CCC4(C)C3CCC12C (stereo unspecified) | 113% |
| N=C(N)c1ccc(-c2ccc(-c3ccco3)o2)cc1F | -27% (active) |
| N#Cc1ccc(-c2ccc(-c3cccs3)o2)cc1F | 75.5% |

| Compound | growth |
| --- | --- |
| O=C(Nc1cccc(-n2ccc3c(NC(=O)c4ccccc4)nccc32)c1)c1ccc(Cl)c(Cl)c1 | -69.8% (active) |
| COc1ccc2nc3ccccc3c(NCc3ccc(C)cc3)c2c1 | 23.6% |
| COc1cc(OC)cc(-c2ccc(-c3ccc(C(=N)N)s3)s2)c1 | -78.5% (active) |
| COc1ccc(-c2cc(-c3cc4ccccc4oc3=O)n(-c3ccccc3)n2)cc1 | 94.7% |
| O=C1c2cccc3cccc(c23)C(=O)N1CCCCCCCCCCN1C(=O)c2cccc3cccc(c23)C1=O | 95.3% |
| O=C(CCCN1CCC(O)(c2ccc(Br)cc2)CC1)c1ccc(F)cc1 | 54.7% |
| O=C(c1ccc(OCCN2CCCCC2)cc1)c1c(-c2ccc(O)cc2)sc2cc(O)ccc12 | 106% |
| CCCCCc1c(C)[nH]c(/C=C2\N=C(c3ccc[nH]3)C=C2Oc2ccc(OC)cc2)c1C | -82.1% [100 µM] (active) |
| ClCCn1cnc2c(SCc3ccccc3Cl)ncnc21 | 8.93% (active) |
| O=C(N/N=C/c1ccc([N+](=O)[O-])o1)c1ccc(O)cc1 | 49.8% |
| CCS(=O)(=O)Nc1cccc(Nc2c3cccc(C)c3nc3c(C)cccc23)c1OC | -7.84% (active) |
| CCN(C(=O)CCl)C(C)(C)C(SSSC(c1ccc(Cl)cc1)C(C)(C)N(CC)C(=O)CCl)c1ccc(Cl)cc1 (stereo unspecified) | 89.5% |
| CCOC(=O)C(CCCCC(NC(C)=O)(C(=O)OCC)C(=O)OCC)(NC(C)=O)C(=O)OCC | 99.3% |
| ClC1=NC(Cl)C(Cl)=N/C1=N\c1ncn[nH]1 (stereo unspecified) | 101% |
| COc1cc2c(cc1OC)-c1cc(OC)c(OC)cc1C(CN(C)C)C2 (stereo unspecified) | 4.33% [100 µM] (active) |
| Oc1ccc(-c2nnc3c4[nH]ccc4ncn23)cc1 | 101% |
| COc1ccc(/C=N/NC(N)=S)c(OC)n1 | 106% |
| CC(C)(C)c1cc(C[P+](c2ccccc2)(c2ccccc2)c2ccccc2)cc(C(C)(C)C)c1O | -3.88% (active) |
